Reference: PubChem BioAssay (NCI)
The panel holds about 83,000 compounds, 20% with a hit somewhere; the sample as a whole holds those more often.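 Single-dose data. Exposure time 48 hours. Values below 10 considered active.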 Unmarked numbers belong to inactive results. Activity calls are given as the source filed them.

tested on: HL-60(TB) leukemia; experiment: NCI-60 one-dose screen, 48 h (100 = growth as untreated, 0 = no growth, -100 = all killed); conditions: 10 µM unless noted

Q: For COc1ccc(NC(=O)CSc2nc(-c3ccc(OC)c(OC)c3)cc(-c3cc(OC)c(OC)c(OC)c3)n2)cc1, which growth is on record?
A: Its growth is 115%.

Q: How did the growth turn out when Cc1cscc(C)c1=S was run?
A: The growth was 111%.

Q: How did the growth turn out when COC(=O)c1c2c(c(C)[n+]([O-])c1C)C(=O)C(NCCN1CCOCC1)=CC2=O was run?
A: The growth was 52.4%.

Q: How did the growth turn out when C=C1c2c(C)nn(-c3ccc(NC(C)=O)cc3)c2N(C)C23CC1C1(C)c4c(C)nn(-c5ccc(NC(C)=O)cc5)c4N(C)C(C)(CC12)C3 (stereo not given) was run?
A: The growth was -20.6% (active).

Q: COc1cc(-c2nc(Nc3nc4ccccc4s3)[nH]c(=O)c2C#N)cc(OC)c1O was tested. Which growth did it give?
A: The growth was 98%.

Q: With CC(=O)c1cc(O)ccc1O as the compound, how does the growth read?
A: The growth was 62.1%.

Q: With COc1ccc(C(C(=O)O)c2ccc(OC)cc2)cc1 as the compound, how does the growth read?
A: The growth was 97.9%.

Q: Which growth does the source give for CCOC(=O)Nc1ccc(-c2ccc3c(c2)NC(=O)/C3=C\c2ccc[nH]2)cc1 here?
A: Its growth is 98.5%.

Q: For CCCCOc1ccc(/C=C2/SC(N3CCOCC3)=NC2=O)cc1OCC, which growth is on record?
A: Its growth is 101%.

Q: For COc1ccc(NC(=O)c2ccc(Nc3ncnc4c3cnn4-c3cccc(F)c3)cc2)cc1, which growth is on record?
A: The growth was 94.9%.

Q: How did the growth turn out when O=C(CN1CCN(c2cc3c(cc2F)c(=O)c(C(=O)N/N=C/c2ccccc2)cn3C2CC2)CC1)N/N=C\c1ccccc1 was run?
A: The growth was 51.1%.

Q: CCOC(=O)c1cc(C(=O)c2ccc(OC)c(OC)c2)n2ccc(/C=C/c3cc[n+](CC(=O)c4ccc(OC)c(OC)c4)cc3)cc12 was tested. Which growth did it give?
A: Its growth is 88.6%.

Q: With CC1=CCC[C@@H]2C1(C)CC[C@H](C)[C@@]2(C)CC1=CC(=O)C(SC(C)(C)C)=CC1=O (stereo not given in full) as the compound, how does the growth read?
A: The growth was 56.4%.

Q: How did the growth turn out when COc1ccc(C2CC(c3ccc(Nc4nc(Nc5ccc(F)cc5)nc(Nc5ccc(F)cc5)n4)cc3)=NN2C(C)=O)cc1 (stereo not given) was run?
A: Its growth is 17.1%.

Q: How did the growth turn out when COc1cc2c3c(c1)nc(C)n3CCC2 was run?
A: The growth was 99.7%.

Q: How did the growth turn out when COc1cccc(Nc2ncnc3cc(NC(=O)CCl)ccc23)c1 was run?
A: The growth was -49.7% (active).

Q: Which growth does the source give for NCCn1cc(-c2nc(-c3c[nH]c4ncccc34)cs2)c2ccccc21 here?
A: Its growth is 78.2%.

Q: With CN(C)C1=NCCN1 as the compound, how does the growth read?
A: The growth was 97.9%.

Q: Which growth does the source give for O=c1[nH]c2c3ccncc3cc(-c3cccc(Cl)c3)c2c2cnccc12 here?
A: Its growth is 17.6%.

Q: How did the growth turn out when Cc1ccc[n+](CCC(N)=O)c1 was run?
A: The growth was 86.6%.

Q: For CNCCn1c(=O)c2cc(OC)c(OC)cc2c2ccc3cc4c(cc3c21)OCO4, which growth is on record?
A: Its growth is -25.7% (active).

Q: How did the growth turn out when COc1ccc(N=C2CSc3nnc(-c4cc(F)c(Cl)cc4Cl)n3N2)cc1 was run?
A: Its growth is -48% (active).

Q: For CC(=O)/C(=C/c1ccc(Br)cc1)C(=O)c1ccccc1, which growth is on record?
A: The growth was 57%.

Q: For CCCCN(CCCC)CCC(C)(O)c1cc2ccccc2c2ccccc12 (stereo not given), which growth is on record?
A: Its growth is 83.7%.

Q: How did the growth turn out when NCCNc1nc(-c2ccccc2)nc2nc(-c3ccccc3)oc12 was run?
A: The growth was 97.9%.

Q: O=C1c2ccccc2C(=O)c2c1ccc1c(=O)n(-c3ccccc3C(F)(F)F)nnc21 was tested. Which growth did it give?
A: The growth was -42% (active).

Q: COc1ccc(CN2c3ccccc3Oc3ccccc32)cc1F was tested. Which growth did it give?
A: Its growth is 54.1%.

Q: For CC(C)(C)C(=O)CCCCCCCC/C=C/CCCC(O)c1ccco1 (stereo not given), which growth is on record?
A: Its growth is 75%.

Q: How did the growth turn out when O=C1/C(=C/c2ccc(Cl)cc2Cl)CN(S(=O)(=O)c2ccccc2)C/C1=C\c1ccc(Cl)cc1Cl was run?
A: Its growth is 11%.

Q: For C/C=C/C1OC23CCCCC2C(C#N)(C(=N)O3)C1(C#N)C#N (stereo not given), which growth is on record?
A: The growth was 106%.

Q: For O=C(N/N=C/c1ccc(O)c(O)c1)c1sc2ccccc2c1Cl, which growth is on record?
A: Its growth is 4.17% (active).

Q: Which growth does the source give for CC(C)(CNC1CCCCC1)OC(=O)c1ccccc1 here?
A: Its growth is 95.3%.

Q: With O=C(/C=C(O)/C=C/c1ccc(SC(F)(F)F)cc1)/C=C/c1ccc(SC(F)(F)F)cc1 as the compound, how does the growth read?
A: Its growth is 81.9%.

Q: For COc1cc2c(c(OC)c1OC)C(=O)CC(c1cccc(C(=O)Nc3ccccc3Br)c1)O2 (stereo not given), which growth is on record?
A: The growth was 76.5%.

Q: How did the growth turn out when Nc1ncnc(N)c1NC(=O)c1ccc(OCc2ccccc2)cc1 was run?
A: The growth was 108%.

Q: With C=C(C)[C@@H]1CC[C@]2(C)[C@H](CC(=O)N[C@H]3[C@@H]4C[C@](C)(C(=O)OC)CC[C@]4(C)CC[C@]32C)[C@@]1(C)CCC#N as the compound, how does the growth read?
A: Its growth is 83.1%.

Q: How did the growth turn out when CCOC(=O)C(COS(C)(=O)=O)(COS(C)(=O)=O)C(=O)OCC was run?
A: The growth was 104%.

Q: With COc1ccc(-c2c(-c3ccccc3)noc2N)cc1OC as the compound, how does the growth read?
A: The growth was 95.2%.

Q: With O=C(O)c1ccc(-n2c(=O)c3ccccc3c3ccccc3c2=O)cc1 as the compound, how does the growth read?
A: The growth was 83.7%.

Q: With O=[N+]([O-])c1ccc(NCSc2ccc(Cl)cc2)cc1 as the compound, how does the growth read?
A: The growth was 83.2%.
